This passage reports binding signal results from article PMC7862700, “An all-to-all approach to the identification of sequence-specific readers for epigenetic DNA modifications on cytosine”.

Common to all, as to assay: DAPPL (digital affinity profiling via proximity ligation, sequencing); 10 mM Tris-HCl pH 7.5, 50 mM NaCl, 1 mM DTT, 4% glycerol, room temperature, 30 min; GST-TFs on glutathione beads, 16-mer random dsDNA library, 0.1% formaldehyde crosslink after washing; high values mean tight binding
Details in all cases: protein: recombinant; tags: N-terminal GST; dsDNA, one strand shown

For test [1], the target named is T1, ERF (Homo sapiens, UniProt P50548 1-548).
T1 sequence: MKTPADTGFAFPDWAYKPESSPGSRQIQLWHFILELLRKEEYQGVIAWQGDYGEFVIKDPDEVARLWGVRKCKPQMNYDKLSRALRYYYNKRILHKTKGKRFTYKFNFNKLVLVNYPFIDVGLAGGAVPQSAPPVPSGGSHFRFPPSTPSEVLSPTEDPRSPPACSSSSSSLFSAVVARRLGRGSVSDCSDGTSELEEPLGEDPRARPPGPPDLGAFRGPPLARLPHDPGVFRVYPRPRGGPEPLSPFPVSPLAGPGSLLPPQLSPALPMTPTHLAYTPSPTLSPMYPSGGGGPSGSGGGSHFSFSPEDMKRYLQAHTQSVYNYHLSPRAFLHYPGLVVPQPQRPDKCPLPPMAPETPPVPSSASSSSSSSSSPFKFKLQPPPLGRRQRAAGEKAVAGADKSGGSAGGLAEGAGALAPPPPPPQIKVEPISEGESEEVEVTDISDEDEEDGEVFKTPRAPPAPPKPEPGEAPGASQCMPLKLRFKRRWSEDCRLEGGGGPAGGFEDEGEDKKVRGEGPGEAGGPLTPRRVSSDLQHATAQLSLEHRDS
In a few lines:
(§1)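 In yeast, human transcription factors were expressed with a GST fusion, then pulled down on glutathione beads and given DNA barcodes. Pooled with a tag-only sample, they were exposed to 200 nmole of a 16-mer random double-stranded DNA library (Tris/NaCl/DTT/glycerol buffer, room temperature, 30 min), washed, crosslinked with 0.1% formaldehyde, proximity-ligated using BsaI/T4 ligase for 1 h at 37 °C, PCR-amplified and read on an Illumina NextSeq500. Each hexamer's frequency of reads for a factor, divided by the matching frequency for the tag-only sample, gives the binding signal.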

In test [2] the target is T2, ETV3L (Homo sapiens, UniProt Q6ZN32 1-361).
T2 sequence: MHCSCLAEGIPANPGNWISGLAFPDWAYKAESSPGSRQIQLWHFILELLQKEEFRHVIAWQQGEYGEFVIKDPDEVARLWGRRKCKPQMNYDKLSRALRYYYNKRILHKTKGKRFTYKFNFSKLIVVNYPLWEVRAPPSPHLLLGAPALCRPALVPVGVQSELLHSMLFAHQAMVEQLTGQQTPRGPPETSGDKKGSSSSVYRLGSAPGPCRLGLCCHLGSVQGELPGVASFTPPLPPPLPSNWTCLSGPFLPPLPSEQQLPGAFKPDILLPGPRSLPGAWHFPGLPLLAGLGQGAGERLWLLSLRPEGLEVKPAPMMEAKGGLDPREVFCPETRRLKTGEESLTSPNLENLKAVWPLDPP
In short, it runs like this:
as §1

The target of test [3] is T3, ETS2 (Homo sapiens, UniProt P15036 1-469).
T3 sequence: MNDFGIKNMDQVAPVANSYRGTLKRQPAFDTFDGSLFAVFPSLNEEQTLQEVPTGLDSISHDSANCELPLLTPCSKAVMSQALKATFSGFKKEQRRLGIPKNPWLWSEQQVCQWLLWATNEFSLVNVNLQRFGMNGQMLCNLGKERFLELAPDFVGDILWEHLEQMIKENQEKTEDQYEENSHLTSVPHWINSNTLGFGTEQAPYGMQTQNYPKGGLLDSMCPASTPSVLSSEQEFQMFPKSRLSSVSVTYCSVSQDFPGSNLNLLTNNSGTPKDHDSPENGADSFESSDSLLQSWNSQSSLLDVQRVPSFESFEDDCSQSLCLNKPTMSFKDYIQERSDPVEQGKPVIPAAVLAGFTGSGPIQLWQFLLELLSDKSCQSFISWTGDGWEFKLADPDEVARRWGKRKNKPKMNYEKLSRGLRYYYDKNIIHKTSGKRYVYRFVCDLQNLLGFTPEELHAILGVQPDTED
In short, it runs like this: as §1

Test [4] concerns the target T4, SPDEF (Homo sapiens, UniProt O95238 1-335).
T4 sequence: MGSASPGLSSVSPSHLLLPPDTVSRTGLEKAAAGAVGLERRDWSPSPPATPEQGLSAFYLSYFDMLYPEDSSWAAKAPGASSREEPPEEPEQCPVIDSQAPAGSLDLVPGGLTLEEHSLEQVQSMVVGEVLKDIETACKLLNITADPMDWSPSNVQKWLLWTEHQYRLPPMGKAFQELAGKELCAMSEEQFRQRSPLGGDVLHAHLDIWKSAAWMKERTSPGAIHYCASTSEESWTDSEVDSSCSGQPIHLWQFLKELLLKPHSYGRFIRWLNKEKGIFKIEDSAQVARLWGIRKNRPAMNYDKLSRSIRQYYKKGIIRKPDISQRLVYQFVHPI
In a few lines:
as §1

Test [5] has as its target T5, ETV7 (Homo sapiens, UniProt Q9Y603 1-341).
T5 sequence: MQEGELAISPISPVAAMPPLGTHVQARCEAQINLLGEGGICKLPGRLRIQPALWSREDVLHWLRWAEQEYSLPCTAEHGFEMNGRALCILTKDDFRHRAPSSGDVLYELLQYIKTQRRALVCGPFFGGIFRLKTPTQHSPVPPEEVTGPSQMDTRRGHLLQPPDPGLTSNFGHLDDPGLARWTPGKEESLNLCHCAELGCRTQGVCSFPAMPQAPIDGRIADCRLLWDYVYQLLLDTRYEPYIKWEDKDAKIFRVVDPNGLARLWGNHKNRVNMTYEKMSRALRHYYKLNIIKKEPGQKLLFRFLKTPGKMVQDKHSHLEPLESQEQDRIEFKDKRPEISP
In a few lines:
as §1

For test [6], the target named is T6, ETV3 (Homo sapiens, UniProt P41162-2 1-143).
T6 sequence: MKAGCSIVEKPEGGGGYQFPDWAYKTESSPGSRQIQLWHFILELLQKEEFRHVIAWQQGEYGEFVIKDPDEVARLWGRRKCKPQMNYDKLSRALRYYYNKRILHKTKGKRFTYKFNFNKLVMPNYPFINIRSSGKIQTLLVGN
In a few lines:
as §1

Test [7] deals with ETV6 (Homo sapiens, UniProt P41212 1-452). In short, it runs like this: as §1
Test [8] addresses T7, ELF5 (Homo sapiens, UniProt Q9UKW6-2 1-255).
T7 sequence: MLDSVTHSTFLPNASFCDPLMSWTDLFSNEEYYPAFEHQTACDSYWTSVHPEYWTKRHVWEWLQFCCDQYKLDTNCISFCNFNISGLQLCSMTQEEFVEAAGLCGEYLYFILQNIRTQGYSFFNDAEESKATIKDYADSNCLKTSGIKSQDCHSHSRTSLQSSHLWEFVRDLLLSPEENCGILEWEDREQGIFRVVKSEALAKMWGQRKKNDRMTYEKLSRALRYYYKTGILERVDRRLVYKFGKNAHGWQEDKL
In a few lines:
as §1

Sequence of ETV6 (P41212 whole entry): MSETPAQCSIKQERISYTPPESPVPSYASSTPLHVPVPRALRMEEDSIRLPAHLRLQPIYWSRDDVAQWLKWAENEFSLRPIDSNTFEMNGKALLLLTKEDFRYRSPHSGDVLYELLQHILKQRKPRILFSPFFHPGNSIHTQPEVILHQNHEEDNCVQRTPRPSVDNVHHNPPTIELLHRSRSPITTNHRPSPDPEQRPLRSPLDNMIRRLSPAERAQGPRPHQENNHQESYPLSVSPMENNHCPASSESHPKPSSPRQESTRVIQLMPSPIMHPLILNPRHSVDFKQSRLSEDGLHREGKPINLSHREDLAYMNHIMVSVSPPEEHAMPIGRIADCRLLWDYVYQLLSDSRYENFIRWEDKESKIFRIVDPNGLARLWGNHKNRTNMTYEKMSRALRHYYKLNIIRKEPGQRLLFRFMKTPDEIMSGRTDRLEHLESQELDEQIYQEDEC

As for GCTTGG, the binding signal in test [1] is 1.18 fold enrichment (6-mer frequency, TF over GST control); in test [2] it was 1.01 fold enrichment (6-mer frequency, TF over GST control); in test [3], 1.14 fold enrichment (6-mer frequency, TF over GST control); in test [4], 1.08 fold enrichment (6-mer frequency, TF over GST control); in test [5], 1.13 fold enrichment (6-mer frequency, TF over GST control); in test [6], 1.02 fold enrichment (6-mer frequency, TF over GST control). Further, the binding signal in test [7] is 1.13 fold enrichment (6-mer frequency, TF over GST control).
In the case of TCACAG, the binding signal in test [1] is 1.02 fold enrichment (6-mer frequency, TF over GST control); in test [2], 1.13 fold enrichment (6-mer frequency, TF over GST control); in test [3], 1.06 fold enrichment (6-mer frequency, TF over GST control); in test [4], 1.05 fold enrichment (6-mer frequency, TF over GST control); in test [5] it was 1.11 fold enrichment (6-mer frequency, TF over GST control); in test [6], 1.06 fold enrichment (6-mer frequency, TF over GST control). Further, in test [7], the binding signal is 1.11 fold enrichment (6-mer frequency, TF over GST control).
Regarding CGAGTT, the binding signal in test [1] is 1.08 fold enrichment (6-mer frequency, TF over GST control); in test [2] it was 1.16 fold enrichment (6-mer frequency, TF over GST control); in test [3] it was 1.07 fold enrichment (6-mer frequency, TF over GST control); in test [4], 1.02 fold enrichment (6-mer frequency, TF over GST control); in test [5], 1.08 fold enrichment (6-mer frequency, TF over GST control); in test [6], 1.12 fold enrichment (6-mer frequency, TF over GST control). In test [7], the binding signal is 1.13 fold enrichment (6-mer frequency, TF over GST control).
On to TTAGAA, for which the binding signal is 1.1 fold enrichment (6-mer frequency, TF over GST control) in test [1]; 1.07 fold enrichment (6-mer frequency, TF over GST control) in test [2]; 1.08 fold enrichment (6-mer frequency, TF over GST control) in test [3]; 1 fold enrichment (6-mer frequency, TF over GST control) in test [4]; 1.08 fold enrichment (6-mer frequency, TF over GST control) in test [5]; 1.06 fold enrichment (6-mer frequency, TF over GST control) in test [6]. In test [7], the binding signal is 1.15 fold enrichment (6-mer frequency, TF over GST control).
On to TAATCG, for which the binding signal in test [1] was 1.06 fold enrichment (6-mer frequency, TF over GST control); in test [2] it was 1.09 fold enrichment (6-mer frequency, TF over GST control); in test [3], 1.08 fold enrichment (6-mer frequency, TF over GST control); in test [4], 1.05 fold enrichment (6-mer frequency, TF over GST control); in test [8] it was 1.05 fold enrichment (6-mer frequency, TF over GST control); in test [7] it was 1.05 fold enrichment (6-mer frequency, TF over GST control).
For CTGTGC, the binding signal is 1.12 fold enrichment (6-mer frequency, TF over GST control) in test [1]; 1.13 fold enrichment (6-mer frequency, TF over GST control) in test [2]; 1.18 fold enrichment (6-mer frequency, TF over GST control) in test [3]; 1.12 fold enrichment (6-mer frequency, TF over GST control) in test [4]; 1 fold enrichment (6-mer frequency, TF over GST control) in test [8]; 1.19 fold enrichment (6-mer frequency, TF over GST control) in test [6]. Moreover, the binding signal in test [7] was 1.22 fold enrichment (6-mer frequency, TF over GST control).
For the sequence CGCTAG, the binding signal was 1.08 fold enrichment (6-mer frequency, TF over GST control) in test [1]; 1.06 fold enrichment (6-mer frequency, TF over GST control) in test [2]; 1.03 fold enrichment (6-mer frequency, TF over GST control) in test [3]; 1.08 fold enrichment (6-mer frequency, TF over GST control) in test [4]; 1.05 fold enrichment (6-mer frequency, TF over GST control) in test [8]; 1.04 fold enrichment (6-mer frequency, TF over GST control) in test [7].
Turning to ATCGTC, the binding signal in test [1] was 1.13 fold enrichment (6-mer frequency, TF over GST control); in test [2], 1.09 fold enrichment (6-mer frequency, TF over GST control); in test [3] it was 1.05 fold enrichment (6-mer frequency, TF over GST control); in test [4], 1.05 fold enrichment (6-mer frequency, TF over GST control); in test [8], 1.07 fold enrichment (6-mer frequency, TF over GST control); in test [6], 1.06 fold enrichment (6-mer frequency, TF over GST control). For the same sequence, the binding signal in test [7] is 1.06 fold enrichment (6-mer frequency, TF over GST control).
Take GGATCC: the binding signal in test [1] is 1.06 fold enrichment (6-mer frequency, TF over GST control); in test [2] it was 1.15 fold enrichment (6-mer frequency, TF over GST control); in test [3], 1.22 fold enrichment (6-mer frequency, TF over GST control); in test [4], 2.07 fold enrichment (6-mer frequency, TF over GST control); in test [8], 1.13 fold enrichment (6-mer frequency, TF over GST control); in test [6], 1.13 fold enrichment (6-mer frequency, TF over GST control). For the same sequence, the binding signal in test [7] is 1.08 fold enrichment (6-mer frequency, TF over GST control).
As to AGCCCT, the binding signal was 1.11 fold enrichment (6-mer frequency, TF over GST control) in test [1]; 1.12 fold enrichment (6-mer frequency, TF over GST control) in test [2]; 1.16 fold enrichment (6-mer frequency, TF over GST control) in test [3]; 1.07 fold enrichment (6-mer frequency, TF over GST control) in test [4]; 1.08 fold enrichment (6-mer frequency, TF over GST control) in test [8]; 1.15 fold enrichment (6-mer frequency, TF over GST control) in test [6]. Also, the binding signal in test [7] was 1.11 fold enrichment (6-mer frequency, TF over GST control).
Regarding CGCCTA, the binding signal in test [1] is 1.15 fold enrichment (6-mer frequency, TF over GST control); in test [2], 1.25 fold enrichment (6-mer frequency, TF over GST control); in test [3] it was 1.19 fold enrichment (6-mer frequency, TF over GST control); in test [4], 1.15 fold enrichment (6-mer frequency, TF over GST control); in test [8], 1.18 fold enrichment (6-mer frequency, TF over GST control); in test [6], 1.2 fold enrichment (6-mer frequency, TF over GST control). The binding signal in test [7] is 1.14 fold enrichment (6-mer frequency, TF over GST control).
